TrxR1 inh = qHTS Assay for Inhibitors of Mammalian Selenoprotein Thioredoxin Reductase 1 (TrxR1): qHTS | recombinant rTrxR1, NADPH fluorescence consumption, selenite substrate | actives 1% (n = 390,000) | Potency, µM (top dose mostly 114 µM), for the others: at the highest dose activity change, negative = inhibition, hits mostly inhibitors | AID 588453, 2011; further: nearly all actives have a fitted effect of over 65% in size
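Rat TrxR1 (90 nM in the dispensed reagent) was pre-reduced with 400 uM NADPH for 5 min at room temperature, then incubated with compound for 15 min. After 400 uM selenite was added, NADPH fluorescence (Ex 340/Em 450 nm) was followed for 8 min.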
IDH1 R132H inh = qHTS for Inhibitors of mutant isocitrate dehydrogenase 1 (IDH1): qHTS. Isocitrate dehydrogenase [NADP] cytoplasmic (Homo sapiens), O75874. IDH1-R132H enzyme, NADPH consumption, diaphorase/resazurin fluorescence. Potency, µM (top dose mostly 76.6 µM), for inactives: at the top dose activity change, negative = inhibition, actives largely listed as inhibitors. actives 0.093% (n = 390,000); further: nearly all actives have a fitted effect of over 65% in size
Target sequence (O75874 whole entry R132H, stated change not applied): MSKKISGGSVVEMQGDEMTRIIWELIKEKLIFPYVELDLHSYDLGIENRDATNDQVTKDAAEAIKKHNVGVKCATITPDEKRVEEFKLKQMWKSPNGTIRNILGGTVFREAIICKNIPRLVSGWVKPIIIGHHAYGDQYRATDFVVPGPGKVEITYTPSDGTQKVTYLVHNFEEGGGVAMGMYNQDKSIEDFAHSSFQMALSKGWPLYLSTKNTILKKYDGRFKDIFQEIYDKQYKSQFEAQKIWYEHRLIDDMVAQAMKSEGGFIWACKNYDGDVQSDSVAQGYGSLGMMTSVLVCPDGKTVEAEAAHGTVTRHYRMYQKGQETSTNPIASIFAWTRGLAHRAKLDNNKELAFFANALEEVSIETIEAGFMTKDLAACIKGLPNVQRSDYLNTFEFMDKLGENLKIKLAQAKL
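IDH1-R132H (0.5 ug/mL dispensed) in pH 7.5 Tris buffer was preincubated 30 min with compound, then given a substrate mix of 0.016 mM NADPH and 2 mM alpha-KG for 80 min at room temperature; remaining NADPH was read by diaphorase/resazurin fluorescence.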
TrxR1 substrate = qHTS Assay for Substrates of Mammalian Selenoprotein Thioredoxin Reductase 1 (TrxR1): qHTS. Potency, µM (highest dose often 114 µM), inactives show top-dose activity change, negative = substrate turnover. actives 0.01% (n = 390,000). Thioredoxin reductase 1, cytoplasmic (Rattus norvegicus), O89049. purified TrxR1 substrate turnover, NADPH consumption readout; further: nearly all actives have a fitted effect of over 50% in size
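Rat TrxR1, dispensed at 90 nM, was prereduced with 400 uM NADPH (final) for 5 min at ~22 deg C, then incubated with compound 15 min before 400 uM selenite. A first-read NADPH fluorescence drop versus no-compound background flagged substrates.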
Sfp PPTase inh = qHTS Assay for Inhibitors of Bacillus subtilis Sfp phosphopantetheinyl transferase (PPTase); Potency, µM, inactives show largest response in the series, negative = inhibition, usual class: inhibitors; Biochemical Sfp PPTase activity, qHTS; 4'-phosphopantetheinyl transferase ffp (Bacillus subtilis), Q9F4F7; AID 1490, 2009; actives 3.5% (n = 310,000);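 further: the enzyme is Sfp with the accession as filed and its product quenches rhodamine fluorescence; 0% = enzyme reaction without inhibitor and -100% = no enzyme wells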
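Step 1, compound plus 15 nM Sfp-PPTase, 15 min, room temperature. Step 2, add rhodamine-CoA (5 uM) and BHQ-2-YbbR (12.5 uM). Step 3, read 525/598 nm fluorescence at 0 and 30 min.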
VDR inh = Inhibitors of the vitamin D receptor (VDR): qHTS; Vitamin D3 receptor (Homo sapiens), P11473; VDR-SRC2-3 peptide fluorescence polarization, 2 h; Potency, µM, without a hit: max response, negative = inhibition, most hits filed as inhibitors; actives 0.93% (n = 400,000); AID 504847, 2011
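Reagent solutions, kept cold and dark, are dispensed first; compounds are then pinned in at 23 nl, plates briefly spun, and incubated 2 h at ambient temperature. Inhibition of VDR–SRC2-3 peptide binding is read by fluorescence polarization.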
PLK1 PBD block = qHTS for Inhibitors of PLK1-PDB (polo-like kinase 1 - polo-box domain): Primary Screen; Plk1 PBD binding of FITC phosphopeptide, fluorescence polarization; actives 2.8% (n = 360,000); AID 720504, 2013; Serine/threonine-protein kinase PLK1 (Homo sapiens), P53350; Potency, µM, for the others: max response, negative = inhibition, actives largely listed as inhibitors; further: series mostly up to about 57 µM; nearly all actives have a fitted effect of over 65% in size
Numbers without * were called inactive; [ ] = remark or other dose. Only some compounds are listed: those with a hit (about 5.2% of all), similar ones and a draw of the others. The call rests on the fitted dose curve; in most records, active means well fitted curve in the direction sought with a large enough effect; inconclusive means small, poorly fitted or top-dose-only effect, or another doubt; inactive means no such curve, though single readings can be large; an effect the other way counts as inactive or inconclusive. Unless noted, on the % scale 0 is the no-effect control and ±100 the full control effect; potency means the concentration at half of the fitted maximal effect.

How did COC(=O)c1ccc(C(NC(=O)OCc2ccccc2)/C(=C/[C@@H](C)C(=O)NCc2ccc(-c3ccccc3)cc2)c2cccnc2)cc1 (stereo partly drawn) do in these assays?
Sfp PPTase inh: 28%

How did COc1ccc(NC(=O)CSCc2cc(=O)n3ccsc3n2)cc1 do in these assays?
TrxR1 inh: 13%; IDH1 R132H inh: -13%; TrxR1 substrate: -4%; Sfp PPTase inh: 9%; VDR inh: -9%; PLK1 PBD block: -11%

How did CSc1nc2c(=S)[nH]c(=S)[nH]c2s1 do in these assays?
PLK1 PBD block: 21µM*

How did Cc1ccc(NC(=O)CN2C(=O)N/C(=C/c3ccco3)C2=O)cc1 do in these assays?
TrxR1 inh: -7%[11.4 µM]; IDH1 R132H inh: 4%; TrxR1 substrate: -3%[11.4 µM]; Sfp PPTase inh: 45µM*; VDR inh: -1%; PLK1 PBD block: -17%

Results for CCCC[C@@H]1C=C(C(=O)O)[C@H](c2ccc(Cl)c(Cl)c2)N1S(=O)(=O)c1ccc(C)cc1 ?
TrxR1 inh: -1%; IDH1 R132H inh: -27%; TrxR1 substrate: -5%; VDR inh: inconclusive; PLK1 PBD block: 30µM*

What do the screens show for `COc1ccc2c(=O)c3c(=O)n(Cc4ccco4)c(-c4ccc(C)cc4)nc3oc2c1`?
TrxR1 inh: inconclusive; IDH1 R132H inh: -8%; TrxR1 substrate: -4%; Sfp PPTase inh: 25µM*; VDR inh: -23%; PLK1 PBD block: -9%

How did Cc1c(C(=O)N(CCC#N)c2ccccc2)sc2nc3n(c(=O)c12)CCCC3 do in these assays?
TrxR1 inh: 17%[57.1 µM]; IDH1 R132H inh: -4%; TrxR1 substrate: 4%[57.1 µM]; Sfp PPTase inh: 15%; VDR inh: -8%; PLK1 PBD block: -9%

How did O=C(O)c1ccc(/C=N/NC(=O)c2ccc(CN3c4cccc5cccc(c45)S3(=O)=O)cc2)cc1 do in these assays?
TrxR1 inh: 6%[57.1 µM]; IDH1 R132H inh: -4%; TrxR1 substrate: 26%[57.1 µM]; Sfp PPTase inh: -15%; VDR inh: -2%; PLK1 PBD block: 34µM*

What do the screens show for `Cc1ccc(C)c2c(/C=C/c3ccc(N(C)C)cc3)ccnc12`?
TrxR1 inh: -13%; TrxR1 substrate: -3%

What do the screens show for `C=CCNC(=S)N/N=C(\C)c1cccc(OC)c1`?
TrxR1 inh: -29%; IDH1 R132H inh: 2%; TrxR1 substrate: -20%; Sfp PPTase inh: 5%; VDR inh: -1%; PLK1 PBD block: -7%

Results for FC(F)(F)c1cccc(NC(=S)Nc2cccc(NC(=S)Nc3cccc(C(F)(F)F)c3)n2)c1 ?
TrxR1 inh: inconclusive; IDH1 R132H inh: -11%; TrxR1 substrate: -10%; Sfp PPTase inh: 20µM*; VDR inh: -16%; PLK1 PBD block: -30%

How did COC(=O)c1scc(S(C)(=O)=O)c1-n1cccc1 do in these assays?
TrxR1 inh: 14%[57.1 µM]; IDH1 R132H inh: 5%; TrxR1 substrate: -7%[57.1 µM]; Sfp PPTase inh: 16%; VDR inh: -13%; PLK1 PBD block: 30µM*

How did CCN(C(=O)COC(=O)CSc1ccccc1)c1c(N)n(Cc2ccccc2)c(=O)[nH]c1=O do in these assays?
TrxR1 inh: 9%; IDH1 R132H inh: 1%; TrxR1 substrate: -4%; VDR inh: -9%; PLK1 PBD block: -8%

Results for O=c1sc(/C=N/Nc2ccccc2)c(Cl)n1Cc1ccccc1 ?
TrxR1 inh: 13µM*; IDH1 R132H inh: 6%; TrxR1 substrate: 7%[57.1 µM]; Sfp PPTase inh: 50µM*; VDR inh: -26%; PLK1 PBD block: -6%

What do the screens show for `COCc1ccc(CN2CCCC(C(=O)Nc3ccc(-c4cccc(OC)c4)cc3)C2)o1` (stereo not drawn)?
TrxR1 inh: 12%[57.1 µM]; IDH1 R132H inh: 12%; TrxR1 substrate: -2%[57.1 µM]; Sfp PPTase inh: -9%; VDR inh: -4%; PLK1 PBD block: -9%

Results for Cc1ccc(-c2csc(Nc3ccc(S(N)(=O)=O)cc3)n2)o1 ?
TrxR1 inh: -71%; IDH1 R132H inh: -5%; TrxR1 substrate: 1%[57.1 µM]; Sfp PPTase inh: 10µM*; VDR inh: -15%; PLK1 PBD block: inconclusive

How did CCOC(=O)c1c(NC(=S)Nc2ccc(F)cc2)sc2c1CCC2 do in these assays?
TrxR1 inh: -17%; IDH1 R132H inh: 3%; TrxR1 substrate: -1%; Sfp PPTase inh: -6%; VDR inh: -10%; PLK1 PBD block: -12%

What do the screens show for `CCOC(=O)c1c(/N=C/c2ccccc2O)sc2c1CCC2`?
TrxR1 inh: -39%; IDH1 R132H inh: 6%; TrxR1 substrate: 2%[57.1 µM]; Sfp PPTase inh: -14%; VDR inh: -7%; PLK1 PBD block: inconclusive

How did Cc1ccc(S(=O)(=O)Nc2nc3ccccc3nc2Nc2cccc(S(=O)(=O)N3CCCC3)c2)cc1 do in these assays?
TrxR1 inh: -3%; IDH1 R132H inh: -2%; TrxR1 substrate: 17%; Sfp PPTase inh: 4%; VDR inh: 13%; PLK1 PBD block: 27µM*

What do the screens show for `CSC1=C(C#N)C(c2cccs2)CC(=O)N1C` (stereo not drawn)?
Sfp PPTase inh: 1%

How did O=[N+]([O-])c1cc(Br)c(O)c(/C=N/Nc2nnnn2-c2cccc3ccccc23)c1 do in these assays?
TrxR1 inh: 3%[57.1 µM]; IDH1 R132H inh: 6%; TrxR1 substrate: -1%[57.1 µM]; Sfp PPTase inh: 3%; VDR inh: inconclusive; PLK1 PBD block: 13µM*

How did CCOC(=O)C1=CCC(c2ccccc2)N(S(=O)(=O)c2ccc(C)cc2)[C@H]1CC (stereo partly drawn) do in these assays?
PLK1 PBD block: -10%

Results for N#Cc1cccc(NC(=O)Cn2cnc(S(=O)(=O)N3CCOCC3)c2)c1 ?
TrxR1 inh: 6%[57.1 µM]; IDH1 R132H inh: -4%; TrxR1 substrate: 10%[57.1 µM]; Sfp PPTase inh: 8%; VDR inh: inconclusive; PLK1 PBD block: 9.5µM*

How did COC(=O)C1=C(C)NC(=O)/C1=C\c1ccc2c(c1)OCO2 do in these assays?
TrxR1 inh: inconclusive; IDH1 R132H inh: 7%; TrxR1 substrate: -7%; Sfp PPTase inh: 4%; VDR inh: -4%; PLK1 PBD block: -13%

How did C[C@@H]1CCC2[C@](C)(CO)[C@@H](O)CC[C@]2(C)[C@@]12CCC(CO)(CCO)O2 (stereo partly drawn) do in these assays?
TrxR1 inh: 9%; IDH1 R132H inh: 21%; TrxR1 substrate: 0%; Sfp PPTase inh: 8%; VDR inh: 2%; PLK1 PBD block: 27µM*

What do the screens show for `COCCCNC(=O)C1CCN(c2cc(C)nc3c(-c4ccc(Cl)cc4)c(C)nn23)CC1`?
TrxR1 inh: 28%; IDH1 R132H inh: -8%; TrxR1 substrate: 6%; VDR inh: -18%

Screens as filed in PubChem BioAssay.
